According to PubChem BioAssay (NCATS):
Records with an inconclusive call do not appear. Activity calls are given as the source filed them. Calls come from the whole dose curve; as a rule, active = well fitted curve in the direction sought with a large enough effect; inconclusive = small, poorly fitted or top-dose-only effect, or another doubt; inactive = no such curve, though single readings can be large; an effect the other way counts as inactive or inconclusive.

What was measured:
[1] = G06 Cancer Cell Toxicity qHTS against the NCATS CANVASS Library (AID 1347368); details: G06 dog glioma cells, viability ATP luminescence, 72 h; series mostly up to 46.1 µM; note: nearly all actives have a fitted effect of over 60% in size; note: potency is the fitted concentration of half-maximal effect
Summary of the method: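 G06 dog glioma cells, 500 per well, exposed 72 hr at 37C, 5% CO2 to compounds in an 11-point series. Cytotoxicity read as ATP content by CellTiterGlo luminescence.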

[2] = MCF7 Cancer Cell Toxicity qHTS against the NCATS CANVASS Library (AID 1347369); details: MCF7 viability, ATP luminescence (CellTiter-Glo), 72 h; note: potency is the fitted concentration of half-maximal effect
Summary of the method: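 Cytotoxicity was measured as CellTiterGlo luminescence (ATP) after 72 h at 37 °C. The cells were MCF7 at 500 per well, with an 11-point compound concentration series.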

[3] = J3T Cancer Cell Toxicity qHTS against the NCATS CANVASS Library (AID 1347371); details: J3T dog glioma viability, ATP luminescence, 72 h; series mostly up to 46.1 µM
Summary of the method: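 J3T dog glioma cells, 500 per well, treated 72 h at 37C with compounds (11-point qHTS); viability from ATP content by CellTiterGlo luminescence; bortezomib titration as control.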

[4] = target: Nuclear receptor subfamily 1 group I member 3 (Homo sapiens) (UniProt Q14994); test: qHTS for Constitutive Androstane Receptor (CAR) Antagonist screened against the NCATS CANVASS Library (AID 1347372); details: HepG2-hCAR-CYP2B6 luciferase, CITCO-stimulated antagonist mode; series mostly up to 46.1 µM;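 note: cells stimulated with 50 nM CITCO agonist so inhibition reflects antagonism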
Summary of the method: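 HepG2 cells stably carrying hCAR and CYP2B6-2.2kb luciferase reporter, 2500 cells/well, compound with 50 nM CITCO agonist for 24hr at 37C. ONE-Glo luminescence measured CAR activity; CellTiter-Fluor read viability.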

[5] = qHTS for Hypoxia signaling pathway (HIF-1) agonists against the NCATS CANVASS Library (AID 1347375); details: HRE-bla ME-180 cells, HIF-1 beta-lactamase reporter, 17 h; series mostly up to 38.3 µM
Summary of the method: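 HRE-bla ME-180 cells (0.5% dialyzed FBS) were pre-incubated 5 hrs at 37C, then exposed to compounds in an 11-point series for 17 hrs. Read-out was CCF4-AM beta-lactamase FRET (460/530 nm emissions), with CellTiter-Glo viability in the same wells.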

[6] = 10-beta competent E. coli microbial cell viability qHTS against the NCATS CANVASS Library (AID 1347376); details: E. coli 10-beta viability, BacTiter-Glo ATP luminescence, overnight; series mostly up to 46.1 µM
Excerpt: Natural products and their derivatives continue to be wellsprings of nascent therapeutic potential. However, many laboratories have limited resources for biological evaluation, leaving their previously isolated or synthesized compounds largely or completely untested. To address this issue, the Canvass library of natural products was assembled (https://tripod.nih.gov/canvass), in collaboration with academic and industry researchers, for quantitative high-throughput screening (qHTS) across a diverse set of cell-based and biochemical assays. […] The library was formatted into 1536-well plates and evaluated in 50 qHTS (in an 11-pnt concentration series) bioassays with broad scope of disease-relevant mechanisms. The resulting data set from 50 different assays was then systematically analyzed to identify overall trends and specific natural products with interesting biological activities. […] The BacTiter-Glo microbial cell viability assay is a homogeneous method for determining the number of viable bacterial cells in culture based on quantitation of the ATP present. […] The homogeneous assay procedure involves adding a single reagent (BacTiter-GloTM Reagent) directly to bacterial cells in medium and measuring luminescence. […]

[7] = DH5-alpha competent E. coli microbial cell viability qHTS against the NCATS CANVASS Library (AID 1347377); details: BacTiter-Glo ATP luminescence, overnight; series mostly up to 46.1 µM
Summary of the method: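 DH5-alpha E. coli suspension was exposed to an 11-point compound series overnight at 37 °C. Viable cells quantified by ATP luminescence (BacTiter-Glo) after 20 min at room temperature.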

[8] = qHTS for ATAD5 Antagonist screened against the NCATS CANVASS Library (AID 1347370); details: HEK293T-ATAD5-luc, 5-FUrd stimulated, luminescence, 16 h; series mostly up to 46.1 µM;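 note: HEK293T cells carrying an ATAD5 luciferase reporter co-treated with 10 µM 5-fluorouridine; nearly all actives have a fitted effect of over 65% in size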
Summary of the method: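 HEK293T cells with stably integrated ATAD5-luciferase reporter, 2000/well, 5 h attachment; compounds plus 10 µM 5-fluorouridine, 16 h at 37 °C. Luciferase luminescence read, with CellTiter-Fluor viability read first.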

[9] = target: Nuclear receptor subfamily 1 group I member 3 (Homo sapiens) (UniProt Q14994); test: qHTS for Constitutive Androstane Receptor (CAR) Agonist screened against the NCATS CANVASS Library (AID 1347373); details: HepG2-hCAR-CYP2B6 luciferase reporter, ONE-Glo luminescence; series mostly up to 46.1 µM;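 note: every well also contained 1.5 µM PK11195 alongside the test compound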
Summary of the method: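 HepG2 cells stably carrying hCAR and a CYP2B6-2.2kb luciferase reporter, treated 24hr at 37C with compounds plus 1.5uM PK11195; activation by ONE-Glo luminescence, viability by CellTiter-Fluor.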

[10] = qHTS for Hypoxia signaling pathway (HIF-1) antagonists against the NCATS CANVASS Library (AID 1347374); details: HRE-bla ME-180 cells, HIF-1 beta-lactamase reporter, CoCl2; series mostly up to 38.3 µM;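 note: HRE-bla ME-180 cells stimulated with cobalt chloride to stabilize HIF-1alpha; nearly all actives have a fitted effect of over 60% in size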
Summary of the method: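 HRE-bla ME-180 cells in medium with 0.5% dialyzed FBS received compounds (11-point series) plus CoCl2 (60 uM addition stock) for 17 hrs at 37C. Beta-lactamase activity read with CCF4 (405 nm ex, 460/530 nm em); CellTiter-Glo viability measured in same wells.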

Measured: Potency

Sequence of Nuclear receptor subfamily 1 group I member 3 (Homo sapiens) (Q14994 whole entry, looked up): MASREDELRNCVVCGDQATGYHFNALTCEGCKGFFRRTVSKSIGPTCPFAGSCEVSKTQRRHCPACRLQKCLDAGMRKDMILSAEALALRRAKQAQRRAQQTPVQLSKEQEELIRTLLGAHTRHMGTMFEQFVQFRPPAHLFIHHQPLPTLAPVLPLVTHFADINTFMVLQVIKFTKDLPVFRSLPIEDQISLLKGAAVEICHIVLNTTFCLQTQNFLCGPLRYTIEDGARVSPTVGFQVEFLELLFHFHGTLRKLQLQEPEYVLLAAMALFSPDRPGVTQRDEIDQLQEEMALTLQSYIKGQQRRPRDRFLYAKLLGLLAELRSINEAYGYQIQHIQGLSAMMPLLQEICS

O=c1cc(-c2ccccc2)oc2c(O)c(O)ccc12
active: [1] 9.35 µM | [2] 13.1 µM
inactive: [3] | [4] | [5] | [6] | [7]

O=C(O)c1cc(O)c(O)c(O)c1
not listed: [2]
inactive: all other assays above
